In ChEMBL document CHEMBL3988442, “University of Dundee, Small-Polar-MMV Screening Library” (2021):
In all, about 69,000 compounds went through this assay and about 1,000 (1.4%) showed an effect of 50% or more. The list comes from a sample in which strong results are over-represented; it also holds similar structures and randomly drawn compounds.

Test system: Leishmania donovani
Test: Leishmania intramacrophage assay
Type: functional, organism-based
Set-up: scale not given: in the data most compounds retested in dose-response had high values

Cc1cnn(CCCNC(=O)N2CCCCC(N3CCCC3)C2)c1 (stereo not given)
Percent Effect (30 µM, 30.03 µM): 26.48%

Clc1cccc(OCCCN2CCOC(Cn3cncn3)C2)c1 (stereo not given)
Percent Effect (30 µM): 18.78%

CCCn1cc(CN2CCCC2c2nccc(CN(C)C)n2)cn1 (stereo not given)
Percent Effect (30.3 µM, […]): -4.658%

O=C(c1cc(C2CCCCN2C(=O)C2CCC2)n[nH]1)N1CCOCC1 (stereo not given)
Percent Effect (30.3 µM, […]): -8.909%

NC(=O)c1ccc(NC(=O)c2ccncc2F)cn1
Percent Effect (30.3 µM, […]): 52.29%

CCc1cnccc1C(=O)Nc1ccc(C(N)=O)nc1
Percent Effect (30.3 µM, […]): -9.48%

NC(=O)c1ccc(NC(=O)c2ccncc2Cl)cn1
Percent Effect (30.3 µM, […]): 4.641%

COCC(=O)N1CCCCC1c1nc(C)c2c(n1)N(C1CC1)C(=O)CC2 (stereo not given)
Percent Effect (30.3 µM, […]): 6.342%

c1csc(-c2cc(CN3CCN(c4nccs4)CC3)no2)c1
Percent Effect (30.3 µM, […]): 21.99%

Cc1cc(=O)[nH]cc1C(=O)N1CCN(C)c2ccccc2C1
Percent Effect (30.3 µM, […]): 57.95%

Cc1cc(=O)c(C(=O)N2CCN(C)c3ccccc3C2)c[nH]1
Percent Effect (30.3 µM, […]): -29.42%

Cc1cc(=O)[nH]cc1C(=O)N1Cc2ccccc2N(C)CC1C (stereo not given)
Percent Effect (30.3 µM, […]): -24.09%

COCc1nnc(NC(=O)CN2C(=O)c3ccccc3NC2C(C)C)s1 (stereo not given)
Percent Effect (30.3 µM, […]): 33.02%

NC(=O)CCCNC(=O)Cc1cccc(I)c1
Percent Effect (30.3 µM, […]): 7.14%

O=C(NC1CC1)NC(c1ccc(F)cc1)C1CC1 (stereo not given)
Percent Effect (30.3 µM, […]): 4.479%

N#Cc1cccc(N2CCCC3(CN(C(=O)c4ccc[nH]4)CCO3)C2)c1 (stereo not given)
Percent Effect (30.3 µM, […]): 1.97%

CCC1=N[C@@]2(CC[C@@H]3CN(Cc4ccccc4C)C[C@@H]32)C(=O)N1C.O=C(O)C(F)(F)F
Percent Effect (30.3 µM, […]): 57.66%

CCC1=N[C@@]2(CC[C@@H]3CN(Cc4ccccc4C)C[C@@H]32)C(=O)N1.O=C(O)C(F)(F)F
Percent Effect (30.3 µM, […]): 9.963%

CCC1=N[C@@]2(CC[C@@H]3CN(Cc4ccc(C)cc4)C[C@@H]32)C(=O)N1C.O=C(O)C(F)(F)F
Percent Effect (30.3 µM, […]): 15.86%

CCc1ccc(C2COCCN2C(=O)Nc2ccc(C(N)=O)c(Cl)c2)o1 (stereo not given)
Percent Effect (30.3 µM, […]): -7.006%

CC1=C(C(=O)N2CCCC(Cn3cc(CO)nn3)C2)OCCO1 (stereo not given)
Percent Effect (30.3 µM, […]): -4.102%

Cc1ccccc1-n1cnc(Cl)c1CO
Percent Effect (30.3 µM, […]): 0.1894%

NS(=O)(=O)c1cccnc1Nc1cccc(Cl)c1Cl
Percent Effect (30.3 µM, […]): 7.348%

NS(=O)(=O)c1cccnc1Nc1c(Cl)cccc1Cl
Percent Effect (30.3 µM, […]): 68.36%

NS(=O)(=O)c1cccnc1NCc1ccco1
Percent Effect (30.3 µM, […]): 37.64%

CC1Cc2ccccc2N1C(=O)Cn1nc(-c2cccs2)ccc1=O (stereo not given)
Percent Effect (30.3 µM, […]): 31.43%

O=C1CC(c2ccc(C(=O)O)cc2)c2ncn(-c3ccccc3F)c2N1 (stereo not given)
Percent Effect (30.3 µM, […]): 26.03%

CC(=O)Nc1nc(C(=O)Nc2ccc(N3CCCCC3)nc2)cs1
Percent Effect (30 µM, 30.03 µM): 56.06%

CC(=O)Nc1nc(C(=O)NCc2ccc(N3CCCC3)nc2)cs1
Percent Effect (30 µM): 7.198%

CC(=O)Nc1nc(C(=O)NCc2ccc(N3CCCCCC3)nc2)cs1
Percent Effect (30 µM, 30.03 µM): 27.71%

Cc1cn2c(n1)CCC(NC(=O)CCC(F)(F)F)C2 (stereo not given)
Percent Effect (30 µM, 30.03 µM): -20.9%

COc1ccc(N2CCN(Cc3nc(CSC)no3)C(C)C2=O)cc1 (stereo not given)
Percent Effect (30.3 µM, […]): -39.19%

CCc1nnc(CN2CCN(c3cccc(OC)c3)C(=O)C2)o1
Percent Effect (30.3 µM, […]): 85%

COCCc1noc(CN2CCN(c3ccc(OC)cc3)C(=O)C2C)n1 (stereo not given)
Percent Effect (30.3 µM, […]): 6.497%

CCc1ccc(CN2CCN(c3cccc(OC)c3)C(=O)C2)nc1
Percent Effect (30.3 µM, […]): 11.49%

COc1ccc(N2CCN(Cc3nc(CSC)no3)CC2=O)cc1
Percent Effect (30.3 µM, […]): 62.54%

COc1cc(CN2CCN(c3cccc(OC)c3)C(=O)C2)cc(OC)c1
Percent Effect (30 µM, 30.03 µM): -0.5901%

O=C(Nc1ccccc1F)C1=NN(c2ccccc2)C(=O)CN1
Percent Effect (30 µM): -15.12%

Cc1cc(NCCc2c(C)n[nH]c2C)nc(-c2cccnc2)n1
Percent Effect (30.3 µM, […]): 4.777%

Cn1ccnc1CN(Cc1ccccn1)Cc1ccccc1Cl.O=C(O)CC(O)(CC(=O)O)C(=O)O
Percent Effect (30.3 µM, […]): 10.71%

O=C(Nc1ccc(Cl)cn1)c1cncc(C2CCNCC2)n1
Percent Effect (30.3 µM, […]): -16.97%

COc1ccccc1C(=O)N1CCN(CCc2scnc2C)CC1
Percent Effect (30.3 µM, […]): 5.837%

CCS(=O)(=O)NCC(=O)Nc1cc(CC(C)(C)C)n[nH]1
Percent Effect (30.3 µM, […]): -13.95%

Cc1cnn(C2CN(CCOc3cccc(C#N)c3)C2)c1
Percent Effect (30.3 µM, […]): 0.4339%

COc1ccc(C2CCCN2c2cnccn2)c(OC)c1 (stereo not given)
Percent Effect (30.3 µM, […]): 20.05%

COc1ccc(C2CCCN2c2ccnc(C)c2Cl)c(OC)c1 (stereo not given)
Percent Effect (30.3 µM, […]): 54.95%

COc1ccc(C2CCCN2c2nnc(C)s2)c(OC)c1 (stereo not given)
Percent Effect (30.3 µM, […]): 1.461%

CCOc1ccc(CNCCCn2ccnc2)cc1Br
Percent Effect (30 µM, 30.03 µM): 80.37%

COCCCn1ccc(NC(=O)NCCCn2ccnc2)n1
Percent Effect (30.3 µM, […]): 2.018%

COc1ccc(C(=O)NCCCn2ccnc2)c(OC)n1
Percent Effect (30 µM, 30.03 µM): 10.91%

CCOc1cc(CNCCCn2ccnc2)cc(Cl)c1OCC
Percent Effect (30.3 µM, […]): 81.44%

CCOc1ccc(CNCCCn2ccnc2)cc1Cl.Cl.Cl
Percent Effect (30.3 µM, […]): 68.16%

CCOc1ccc(NC(=O)N2CCC(n3cncn3)CC2)cc1Cl
Percent Effect (30.3 µM, […]): -3.205%

CCOc1cc(CNCCCn2ccnc2)cc(Cl)c1OC
Percent Effect (30.3 µM, […]): 37.96%

CCOc1ccc(CNCCCn2ccnc2)cc1OC
Percent Effect (30.3 µM, […]): 3.86%

COc1cc(CNCCn2ccnc2)cc2c1OCO2.Cl
Percent Effect (30.3 µM, […]): 27.41%

CN(C)C(=O)COCc1nn(C)c2c1CCN(Cc1ccco1)C2.O=C(O)C(F)(F)F
Percent Effect (30.3 µM, […]): 23.44%

O=C(NCC(F)F)c1ccc(S(=O)(=O)N2CCCC(O)C2)cc1 (stereo not given)
Percent Effect (30.3 µM, […]): 15.51%

CN(C)Cc1ccc(C(=O)N2CCCC(n3cccn3)C2)cc1 (stereo not given)
Percent Effect (30.3 µM, […]): -1.565%

Cc1nn(C)c(N(C)C)c1CNC1CCc2c(Cl)cccc21.Cl (stereo not given)
Percent Effect (30 µM): 34.54%

O=C([C@@H](O)Cc1ccccc1)N1CCCn2cncc2C1
Percent Effect (30.3 µM, […]): 13.9%

Cn1ccc(C(=O)Nc2nc(-c3ccc4c(c3)CCO4)cs2)cc1=O
Percent Effect (30.3 µM, […]): 32.33%

O=C(COc1ccccc1)N1C[C@@H]2COC[C@]2(COc2cccnc2)C1.O=C(O)C(F)(F)F
Percent Effect (30.3 µM, […]): 29.31%

O=C(O)C(F)(F)F.O=C(c1cc(C2CC2)on1)N1C[C@@H]2COC[C@]2(COc2cccnc2)C1
Percent Effect (30.3 µM, […]): 50.64%

O=C(O)C(F)(F)F.O=C(c1ccc(F)cc1)N1C[C@@H]2COC[C@]2(COc2cccnc2)C1
Percent Effect (30.3 µM, […]): 16.14%
